Screens deposited in PubChem BioAssay by Buhrlage Lab, Dana-Farber Cancer Institute and Novartis Institutes for BioMedical Research (Cambridge, Mass).
OTUD3 inh – inhibitors of human OTUD3 deubiquitinase. purified OTUD3, Ub-rhodamine fluorescence, 2 h. OTU domain-containing protein 3 (Homo sapiens), Q5T2D3. inhibition, % at 25 µM. AID 1645858, 2021. actives 0.7% (n = 47,000)
USP10 block – inhibitors of human USP10 deubiquitinase | actives 1.1% (n = 47,000) | inhibition, % at 20 µM | purified USP10, Ub-rhodamine fluorescence, 60 min | Ubiquitin carboxyl-terminal hydrolase 10 (Homo sapiens), Q14694
USP7 block – inhibitors of human USP7 deubiquitinase. Ubiquitin carboxyl-terminal hydrolase 7 (Homo sapiens), Q93009. purified USP7, Ub-rhodamine cleavage fluorescence. inhibition, % at 20 µM. actives 0.3% (n = 47,000)
UCHL1 block – inhibitors of human UCHL1 deubiquitinase; purified UCHL1, Ub-rhodamine cleavage fluorescence; AID 1645859, 2021; inhibition, % at 20 µM; Ubiquitin carboxyl-terminal hydrolase isozyme L1 (Homo sapiens), P09936; actives 0.2% (n = 47,000)
* marks the source's active call; other numbers are inactive results. Shown are actives, neighbours in structure and some others; about 1.8% of the full set was active somewhere. No stated cut-off is given here; in the data, active means inhibition above about 30%; inactive means the rest.

SMILES | OTUD3 inh | USP10 block | USP7 block | UCHL1 block
CNC(=O)CN1CCC2(CC1)C(=O)N(c1cccnc1)c1ccccc12 | -24.8 | -6.7 | -8.9 | -13.5
COC(=O)N1CCC2(CCNCC2)CC1 | 5.1 | 1.2 | 3.5 | 1.4
CO/C1=C\C(C)=C\[C@@H](C)[C@@H](O)[C@H](C)C/C(C)=C/C=C/[C@H](OC)[C@@H]([C@@H](C)[C@@H](O)[C@H](C)[C@@]2(O)C[C@@H](OC(=O)/C=C/C(=O)NC3=C(O)CCC3=O)[C@H](C)[C@@H](C(C)C)O2)OC1=O | 3.0 | 24.9 | 21.6 | 3.6
CC(C)CCN1CC2C(=O)Nc3ccccc3C2C1 (stereo not drawn) | 0.1 | -5.1 | -10.7 | -8.7
COC1=C(C2=C(OC)C(=O)c3cc4c(c(O)c3C2=O)C(=O)OC(C)C4)C(=O)c2c(cc3c(c2O)C(=O)OC(C)C3)C1=O (stereo not drawn) | 63.6* | -8.9 | -67.1 | 39.6*
O=C1Nc2ccccc2C2(CCN(CC3CCOCC3)CC2)O1 | 0.0 | 1.2 | 0.5 | -0.6
CN(C)[C@H]1C(=O)C(C(N)=O)=C(O)C2(O)C(=O)C3=C(O)c4c(O)cccc4C(C)(O)C3C(O)C12 (stereo partly drawn) | -135.6 | -7.5 | 4.6 | 42.5*
CC1Oc2cc3c(-c4c(O)cc(O)c5c(O)c6c(cc45)OC(C)C(C)C6=O)c(O)cc(O)c3c(O)c2C(=O)C1C (stereo not drawn) | 83.7* | 67.8* | 85.4* | 88.4*
C=C/C(=C/C(=O)C[C@H](C)C[C@@H](C)CC[C@H](O)[C@H](C)C(=O)CC(O)[C@H](C)[C@@H](C)OC(=O)C[C@@H](O)C1=C(C)C(=O)OC1=O)CC (stereo partly drawn) | 89.5* | 80.8* | 77.5* | 91.5*
COc1c2c(c(O)c3c1C(=O)c1c(cc(O)c(C)c1O)C3=O)-c1c(cc3c(c1O)C(=O)OC3O)CC2 (stereo not drawn) | 89.0* | 75.2* | 55.1* | 68.5*
